Screening results: PubChem, National Center for Advancing Translational Sciences (NCATS)
FLuc inh: blocks purified firefly luciferase enzyme activity | purified P. pyralis luciferase, luminescence, biochemical | hit rate 2.5% among 76,000 | P08659 | Potency, µM (series often up to 115 µM), hits mostly inhibitors; further: on the % scale 0 is the no-effect control and ±100 the full control effect; nearly all actives have a fitted effect of over 65% in size
Target sequence (P08659 whole entry, looked up): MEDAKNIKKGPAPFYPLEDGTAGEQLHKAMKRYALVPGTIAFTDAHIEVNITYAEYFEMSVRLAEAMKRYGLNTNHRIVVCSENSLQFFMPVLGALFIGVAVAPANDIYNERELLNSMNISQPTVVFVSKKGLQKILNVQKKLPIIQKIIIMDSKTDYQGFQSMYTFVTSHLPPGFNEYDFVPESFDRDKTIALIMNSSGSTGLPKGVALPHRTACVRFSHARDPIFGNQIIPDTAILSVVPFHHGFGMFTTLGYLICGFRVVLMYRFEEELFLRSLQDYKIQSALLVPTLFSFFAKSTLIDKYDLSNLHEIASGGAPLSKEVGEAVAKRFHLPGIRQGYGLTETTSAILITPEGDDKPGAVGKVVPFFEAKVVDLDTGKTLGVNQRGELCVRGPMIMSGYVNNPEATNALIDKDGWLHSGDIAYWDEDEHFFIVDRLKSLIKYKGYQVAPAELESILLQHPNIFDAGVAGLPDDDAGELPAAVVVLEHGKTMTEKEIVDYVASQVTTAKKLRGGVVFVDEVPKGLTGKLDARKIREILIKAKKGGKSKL
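Purified 10nM P. pyralis luciferase with 10uM D-luciferin and 10uM ATP in 50mM Tris acetate pH 7.5, 10mM Mg acetate, 0.01% Tween-20, 0.05% BSA. qHTS titration; luminescence read by CCD imager.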
NIH3T3 tox: cytotoxic compounds in NIH 3T3 cells; NIH 3T3 viability, CellTiter-Glo ATP luminescence, 48-72 h; Potency, µM (doses to about 96.7 µM), for the others: top-dose activity change, negative = cytotoxicity, usual class: inhibitors; hit rate 4.3% among 94,000; further: on the % scale 0 is the no-effect control and ±100 the full control effect; nearly all actives have a fitted effect of over 55% in size
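Mouse fibroblast NIH 3T3 cells, 400 per well, received compound via pintool and were incubated for 48 or 72 hr prior to CellTiter-Glo ATP luminescence measurement.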
GPT2 inhibitor: blocks human glutamate pyruvate transaminase 2; Recombinant GPT2, coupled pyruvate oxidase/HRP Amplex Red fluorescence; Potency, µM (doses to about 57.7 µM), without a hit: at the highest dose activity change, negative = inhibition, usual class: inhibitors; hit rate 0.25% among 100,000; further: on the % scale 0 is the no-effect control and ±100 the full control effect; nearly all actives have a fitted effect of over 60% in size
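Fluorescence of coupled pyruvate oxidase/HRP/Amplex Red system (50uM Amplex, 30 min, dark) reports pyruvate formed by GPT2. Enzyme reaction: 10ng/uL GPT2, 2mM L-alanine, 250uM a-KG, 30 min room temperature, pH 7.5; 50uM AOA control.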
HEK293 tox: kills HEK 293 cells; hit rate 6.6% among 94,000; AID 1345083; HEK 293 viability, ATP luminescence (CellTiter-Glo), 48-72 h; Potency, µM (titrated, usually from 115 µM), for inactives: at the top dose activity change, negative = cytotoxicity, usual class: inhibitors; further: on the % scale 0 is the no-effect control and ±100 the full control effect; nearly all actives have a fitted effect of over 60% in size
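ATP-coupled CellTiter-Glo luminescence served as viability read-out, recorded 10 min after reagent addition at room temperature. HEK 293 cells, 250 cells/well, had been incubated with pintool-transferred compound for 48 or 72 hr at 37 degree Celsius.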
NPR1 antag: antagonists of human natriuretic peptide receptor Npr1; hit rate 1.6% among 76,000; AID 1347048; HEK293 hNpr1 GloSensor cGMP, ANP-stimulated luminescence; Potency, µM (series often up to 46.3 µM), inactives show at the top dose activity change, negative = inhibition, usual class: inhibitors; P16066; calls by dose curve; further: on the % scale 0 is the no-effect control and ±100 the full control effect; nearly all actives have a fitted effect of over 60% in size
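Compound pre-incubated 30 min at room temperature on GloSensor-loaded HEK293 cells stably carrying hNpr1 and the pGS-40F cGMP biosensor. Stimulation uses hNppA at 0.1 nM final; luminescence is taken at baseline and 20 min post-agonist.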
Npr1 antag conf: confirmation of human Npr1 natriuretic peptide receptor antagonists; hit rate 76% among 1,400; HEK293 hNpr1 cGMP GloSensor luminescence, ANP-stimulated; Potency, µM (highest dose often 57.6 µM), inactives show at the top dose activity change, negative = inhibition, actives largely listed as inhibitors; shares compounds with NPR1 antag; calls by dose curve; further: nearly all actives have a fitted effect of over 70% in size
NPR2 antag: hNpr2 antagonism, selectivity versus Npr1 | shares compounds with NPR1 antag | HEK293 hNpr2 GloSensor cGMP luminescence, CNP-stimulated | Potency, µM (titrated, usually from 57.6 µM), inactives show at the top dose activity change, negative = inhibition, actives largely listed as inhibitors | hit rate 67% among 1,400 | AID 1347046; calls by dose curve; further: nearly all actives have a fitted effect of over 70% in size
FLuc inh counter: inhibits firefly luciferase, false Npr1 antagonist flag. purified FLuc enzyme, luminescence, Km substrate. hit rate 0.7% among 1,400. shares compounds with NPR1 antag. Potency, µM (series often up to 57.6 µM), inactives show at the top dose activity change, negative = inhibition, hits mostly inhibitors; further: 0% is about no effect
GloSensor ctrl: reduces cGMP signal in GloSensor control cells; hit rate 69% among 1,400; Potency, µM (highest dose often 57.6 µM), inactives show at the top dose activity change, negative = inhibition, usual class: inhibitors; AID 1347051; shares compounds with NPR1 antag; HEK293 GloSensor cGMP, SNP-stimulated, luminescence; calls by dose curve; further: on the % scale 0 is the no-effect control and ±100 the full control effect; nearly all actives have a fitted effect of over 70% in size
Numbers without * were called inactive; [ ] = remark or other dose. Sampled rows, rich in hits. Any-hit rate of the full collection: about 10%. Unless noted, the call rests on the fitted dose curve; in most records, active means well fitted curve in the direction sought with a large enough effect; inconclusive means small, poorly fitted or top-dose-only effect, or another doubt; inactive means no such curve, though single readings can be large; an effect the other way counts as inactive or inconclusive. Potency means the concentration at half of the fitted maximal effect.

Screening O=C(c1ccccc1)N1CCCC(c2nc(C3CCOCC3)no2)C1 (stereo not given) returned FLuc inh inactive, NIH3T3 tox -3%, GPT2 inhibitor inactive, HEK293 tox 4% and NPR1 antag -9%.
O=C(Nc1cccc2ccccc12)O[C@@H]1CO[C@H]2[C@@H]1OC[C@@H]2Nc1nccc(-c2cccc(F)c2)n1 was read as FLuc inh inactive, NIH3T3 tox inconclusive, GPT2 inhibitor -23%, HEK293 tox 40µM*, NPR1 antag -22%, Npr1 antag conf inconclusive, NPR2 antag inconclusive, FLuc inh counter 6% and GloSensor ctrl -27%.
Screening CN(C)C(=O)c1cc(-c2ccccc2F)cc2c1OCCN2Cc1cccnc1 returned FLuc inh inactive, NIH3T3 tox -28%[138 µM], GPT2 inhibitor inconclusive, HEK293 tox inconclusive, NPR1 antag -25%[70.6 µM], Npr1 antag conf inconclusive, NPR2 antag -25%[86.2 µM], FLuc inh counter 1%[86.2 µM] and GloSensor ctrl -25%[86.2 µM].
Screening O=C(O)CCn1ncc2cc(OCC3CCN(c4nccc(C(F)(F)F)n4)CC3)ccc21 returned FLuc inh inactive, NIH3T3 tox inconclusive, GPT2 inhibitor 0%, HEK293 tox -19% and NPR1 antag 3%.
COCCOC(=O)N1CCC(COc2ccc3c(cnn3CCC(=O)O)c2)CC1 was read as FLuc inh inactive, NIH3T3 tox inconclusive, GPT2 inhibitor inconclusive, HEK293 tox -14%[172 µM] and NPR1 antag 0%[70.6 µM].
COc1ncc(-c2cc(C(=O)NCc3c(C)cc(C)[nH]c3=O)c3c(c2)N(C(C)C)CCO3)cn1 was read as FLuc inh inactive, NIH3T3 tox -30%, GPT2 inhibitor inactive, HEK293 tox inconclusive and NPR1 antag 4%.
For CC(=O)N1CCc2nn(CC(=O)Nc3ccc(F)cc3C)c(=O)cc2C1 the results were FLuc inh inactive, NIH3T3 tox inactive, GPT2 inhibitor inactive, HEK293 tox 12% and NPR1 antag 0%.
Screening CC1(C)CC[C@]2(C(=O)O)CC[C@]3(C)C(=CCC4[C@@]5(C)C[C@@H](O)[C@H](O)[C@@](C)(CO)C5CC[C@]43C)C2C1 (stereo not given in full) returned GPT2 inhibitor 4%[27.3 µM].
CC(=O)N[C@H]1CCN(C(=O)C[C@@H]2[C@H](O)CCC3[C@](C)(CO)[C@H](OC(=O)Nc4cccc(C(F)(F)F)c4)CC[C@]32C)C1 (stereo not given in full) was read as FLuc inh inactive, NIH3T3 tox -12%, GPT2 inhibitor inactive, HEK293 tox 2% and NPR1 antag 1%.
`O=C1c2cnc(-c3ccncc3)nc2OCCN1Cc1ccc(F)cc1F` gave FLuc inh inactive, NIH3T3 tox inconclusive, GPT2 inhibitor inconclusive, HEK293 tox inconclusive, NPR1 antag 18µM*, Npr1 antag conf 31µM*, NPR2 antag 25µM*, FLuc inh counter -2%[86.2 µM] and GloSensor ctrl 22µM*.
